Screens: PubChem, Johns Hopkins Ion Channel Center
Shown are actives, neighbours in structure and some others; about 1.6% of the full set was active somewhere.
KCNQ2 block: blocks the rat KCNQ2 potassium channel; O88943; CHO-K1 KCNQ2, FluxOR thallium flux, 20 min; stronger effect = lower value; B-score at 10 µM; 310,000 compounds, 1.1% hits;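 active = fluorescence ratio B-score at most minus 3 library SDs, with starting brightness B-score within 2 library SDs, cut at about -5.5 in these data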
KCNQ2 pot: enhances the rat KCNQ2 potassium channel; AID 2239; O88943; CHO-K1 KCNQ2, FluxOR thallium flux fluorescence; stronger effect = higher value; B-score at 10 µM; 310,000 compounds, 0.54% hits;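 active = fluorescence ratio B-score at least 3 SD of library B-scores, with initial fluorescence B-score within 3 of them, cut at about 5.3 in these data; same plate scores as AID 2156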;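 note: B-score of peak minus minimum over baseline fluorescence ratio after K+ and Tl+ stimulus; positive B-score means potentiation of KCNQ2 with more thallium influx and brighter signal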
Kir21 confirm: confirmation of mouse Kir2.1 potassium channel inhibitors; AID 2032; Tl flux remaining, % of negative control (stronger effect = lower value), % at 10 µM; shares compounds with KCNQ2 pot; 2,300 compounds, 41% hits; Kir2.1-expressing cells, FluxOR thallium flux fluorescence; stronger effect = lower value;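 active = Primary-screen hit whose thallium flux fell at least 3 control SD below untreated wells in both duplicates, with normal baseline fluorescence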;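 note: 0% = blank wells without stimulus and 100% = stimulated no-compound controls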
Target sequence (P35561 whole entry, looked up): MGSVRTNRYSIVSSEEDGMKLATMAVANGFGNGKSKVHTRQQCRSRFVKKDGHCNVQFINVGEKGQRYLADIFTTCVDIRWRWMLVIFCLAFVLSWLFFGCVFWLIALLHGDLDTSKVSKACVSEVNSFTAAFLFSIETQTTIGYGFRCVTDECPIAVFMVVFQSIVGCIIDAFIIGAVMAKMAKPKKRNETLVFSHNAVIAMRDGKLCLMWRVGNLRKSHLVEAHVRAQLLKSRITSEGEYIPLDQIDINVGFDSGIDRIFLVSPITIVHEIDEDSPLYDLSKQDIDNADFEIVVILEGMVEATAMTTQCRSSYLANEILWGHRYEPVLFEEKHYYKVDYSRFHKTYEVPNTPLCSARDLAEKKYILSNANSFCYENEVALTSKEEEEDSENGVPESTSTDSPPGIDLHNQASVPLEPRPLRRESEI
HEK293 Tl flux: counter-screen for Kir2.1 inhibitors: effect in parental HEK293 cells. FluxOR thallium flux fluorescence; 0% = unstimulated blank wells. shares compounds with KCNQ2 pot. FluxOR signal as % of negative control (100 = no effect), % at 10 µM. 2,300 compounds, 19% hits. AID 2105;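 active = dye signal at least 3 control SD above or below untreated wells in both duplicates, raw fluorescence within 3, either direction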;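 note: percent is based on the flux ratio of peak minus minimum fluorescence over baseline F0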
CHO-K1 ctr: counter-screen for KCNQ2 potentiators: effect in parental CHO-K1 cells; shares compounds with KCNQ2 pot; FluxOR thallium flux fluorescence; zero = vehicle mean+3SD, 100% = vehicle-minus-blank window; activity increase over 3SD of controls, % at 10 µM; 1,200 compounds, 43% hits;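 active = signal rise of at least 3 SD above the untreated control mean, in both duplicate wells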;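 note: counter screen of KCNQ2 potentiator hits so any rise reflects channel-independent effects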
KCNQ1 pot spec: selectivity of KCNQ2 potentiators: effect on human KCNQ1; shares compounds with KCNQ2 pot; CHO KCNQ1 stable, FluxOR thallium flux fluorescence; beyond 3SD, as % of vehicle-control signal; activation over 3SD threshold, % at 10 µM; 1,200 compounds, 28% hits;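 active = fluorescence ratio rise of at least 3 SD of vehicle wells above their mean, in both replicate wells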;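 note: 0% = vehicle mean plus 3 SD and 100% = vehicle minus unstimulated blank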
KCNQ2 pot confirm: confirmation of rat KCNQ2 potassium channel potentiators; shares compounds with KCNQ2 pot; AID 2287; 1,200 compounds, 68% hits; CHO-KCNQ2 cells, FluxOR thallium flux fluorescence; potentiation, less the hit threshold, % at 10 µM;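 active = fluorescence ratio rising 3 SD or more over the vehicle control mean in both replicates, plus primary screen hit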;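 note: peak minus minimum thallium fluorescence divided by baseline after K/Tl stimulus; 0% = vehicle mean plus 3 SD and 100% = vehicle minus unstimulated blank difference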
Kir2-1 sel: selectivity of KCNQ2 potentiators: effect on mouse Kir2.1 | shares compounds with KCNQ2 pot | HEK293 Kir2.1, FluxOR thallium flux fluorescence | activity over 3SD threshold, % at 10 µM | 1,200 compounds, 2% hits;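 active = fluorescence ratio rise of at least 3 SD above the vehicle-control mean, seen in both replicates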;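 note: 0% = vehicle mean plus 3 SD and 100% = vehicle minus no-stimulus blank window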
KCNQ2 W236L pot: rat KCNQ2 W236L mutant potentiation by KCNQ2 potentiators. shares compounds with KCNQ2 pot. CHO KCNQ2-W236L, automated patch clamp current. current increase over 3SD of negative controls (%), stronger effect = higher value, % at 25 µM. 940 compounds, 10% hits;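 active = current increase at least 3 SD of the untreated controls above them in both duplicate recordings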
* = called active by the depositor; i = inactive; x = not tested or not shown.

SMILES	KCNQ2 block	KCNQ2 pot	Kir21 confirm	HEK293 Tl flux	CHO-K1 ctr	KCNQ1 pot spec	KCNQ2 pot confirm	Kir2-1 sel	others
CN1CCN(CC#CC(C)(O)C2CC3C=CC2C3)CC1 (centres undefined)	i	5.38*	i	i	-3.2	-39.2	-9.8	-36.8
OCCN1CCN(CCCN2c3ccccc3Sc3ccc(C(F)(F)F)cc32)CC1	i	x	30.5%*	i	x	x	x	x
COc1ccc(CC(=O)Nc2nc(C(C)(C)C)cs2)cc1	i	x	30.0%*	i	x	x	x	x
COc1ccc(CNC(=O)C(C#N)c2nc3ccccc3nc2N2CCCC2)cc1 (centres undefined)	i	x	x	x	x	x	x	x
Cc1cc(C)nc(N2CCCC(C(=O)NCc3cccs3)C2)n1 (centres undefined)	i	x	x	x	x	x	x	x
Cc1c(NC(=O)C(C)OC(=O)c2cccnc2)c(=O)n(-c2ccccc2)n1C (centres undefined)	i	0.08	x	x	x	x	x	x
CCCCNCc1cc(Br)c(OCc2cccs2)c(OC)c1	i	x	19.5%*	i	x	x	x	x
O=C(Nc1sc2c(c1C(=O)O)CCC2)c1ccccc1	i	1.41	x	x	x	x	x	x
CC(C)(C)OC(=O)[C@H](Cc1ccccc1)NC(=O)c1nc[nH]c1C(=O)N1CCN(C(=O)OC(C)(C)C)CC1	i	x	x	x	x	x	x	x
Cc1ccc(/C=C2\SC(=S)N(CCC(=O)NNS(=O)(=O)c3ccc(C)cc3)C2=O)cc1	i	0.31	x	x	x	x	x	x
Cc1nn(C)cc1NC(=O)CC12CC3CC(CC(C3)C1)C2	i	2.06	x	x	x	x	x	x
COc1cccc(C(=O)NCC(=O)NCc2cc(=O)n(C)c(=O)n2C)c1OC	i	x	x	x	x	x	x	x
C=C(C)CNC(=S)N1CCN(C(c2ccccc2)c2ccccc2)CC1	i	x	x	x	x	x	x	x
COc1ccc(NC(=S)NC(=O)c2ccc(Br)o2)cc1	i	8.52*	i	199.5%*	-5.6	-4.5	38.9*	-22.9	KCNQ2 W236L pot=i
CCN(Cc1ccccc1)S(=O)(=O)c1ccc2c(c1)NC(=O)CS2	i	2.25	73.0%*	i	x	x	x	x
CCCOc1ccc(N2C(=O)CC(NCC#N)C2=O)cc1 (centres undefined)	i	0.34	x	x	x	x	x	x
CC(C)CN1C(=O)/C(=C/c2ccco2)NC1=S	i	1.55	x	x	x	x	x	x
Cc1ccc(CNC(=S)NC2CCCCC2)cc1	i	6.39*	i	i	-6.4	-15.5	7.2*	-48.0	KCNQ2 W236L pot=i
CC(C)Cn1c(SC(C)C(=O)Nc2ccc3c(c2)OCCO3)nc2ccccc2c1=O (centres undefined)	i	0.85	x	x	x	x	x	x
CC12CCC(C(=O)Nc3cc(Cl)ccc3Cl)(C(Br)C1=O)C2(C)C (centres undefined)	i	x	x	x	x	x	x	x
CC(=O)Nc1ccc(S(=O)(=O)NCCc2csc(C)n2)cc1	i	x	x	x	x	x	x	x
COc1ccc(/C=C/C(=O)Nc2ccccc2C(=O)N2CCCC2)cc1	i	x	x	x	x	x	x	x
COCCCNc1nc2ccccc2[nH]c1=O	i	x	x	x	x	x	x	x
Cc1ccc(-c2cc(C(F)F)n3ncc(C(=O)N4CCc5ccccc5C4)c3n2)cc1	i	x	x	x	x	x	x	x
COC(=O)c1sc(S(=O)(=O)N2CCCCC2C(=O)O)c(C(=O)OC)c1C (centres undefined)	i	0.13	x	x	x	x	x	x
SMILES	KCNQ2 block	KCNQ2 pot	Kir21 confirm	HEK293 Tl flux	CHO-K1 ctr	KCNQ1 pot spec	KCNQ2 pot confirm	Kir2-1 sel	others
COCCN(C(=O)C(=O)NC1CCCC1)C(C(=O)NC1CCCC1)c1ccccc1F (centres undefined)	i	0.01	x	x	x	x	x	x
COc1ccc(NC2=Nc3cccc4cccc2c34)cc1OC	i	x	x	x	x	x	x	x
CCc1ccc(NC(=O)C(=O)NNC(=O)c2ccc(OC)cc2)cc1	i	24.5*	i	i	-12.6	-45.3	-3.3	-25.1	KCNQ2 W236L pot=i
Cc1cccc(NC(=O)C2(C)CC3c4ccccc4C2c2ccccc23)c1C (centres undefined)	i	x	x	x	x	x	x	x
CC(Oc1ccc(Cl)cc1Cl)C(=O)NN=C1CCN(C)CC1 (centres undefined)	i	0.08	x	x	x	x	x	x
COC(=O)c1c(NS(=O)(=O)Cc2ccccc2)sc2c1CCCC2	i	13*	i	235.5%*	109.5*	-4.4	45.2*	-39.0	KCNQ2 W236L pot=i
COc1ccccc1C(=O)NNC(=O)C(=O)Nc1ccc(C)c(Cl)c1	i	28*	i	312.0%*	77.8*	-8.6	53.5*	-26.6	KCNQ2 W236L pot=i
O=C(Nc1cc(C(F)(F)F)ccc1N1CCOCC1)c1cccnc1Cl	i	x	x	x	x	x	x	x
S=C(NCc1ccc(Cl)cc1)NCc1ccccn1	i	x	x	x	x	x	x	x
CC(C)c1ccc(/C=C(\c2nc3ccccc3[nH]2)S(=O)(=O)c2ccccc2)cc1	i	x	x	x	x	x	x	x
Cc1ccccc1OCc1nnc(SCC(=O)NCc2ccccc2)n1C	i	x	x	x	x	x	x	x
COc1ccc(OC)c(NC(=O)C2CCN(S(C)(=O)=O)CC2)c1	i	x	x	x	x	x	x	x
COc1ccc(CNC(=S)Nc2cccc(F)c2)cc1	i	0.28	x	x	x	x	x	x
CC(C)(c1ccccc1)c1ccc(OCCCNCCO)cc1	i	1.02	28.0%*	i	x	x	x	x
COCC(=O)Oc1c(Sc2ccccc2[N+](=O)[O-])c(C)nn1C(C)(C)C	i	x	x	x	x	x	x	x
CCCc1sc(N/N=C/c2ccccn2)nc1-c1ccc(F)cc1	i	5.76*	i	i	-5.9	11.8*	-22.8	-31.4
COc1cccc(N(CC(=O)NC2CC3CCC2C3)S(=O)(=O)c2ccccc2)c1 (centres undefined)	i	0.8	x	x	x	x	x	x
O=C1C=CC(=O)N1Cc1ccccc1	i	x	x	x	x	x	x	x
O=C(NCc1cn2ccsc2n1)c1cccc(C(F)(F)F)c1	i	x	x	x	x	x	x	x
COc1cc(OC)cc(C(=O)NCCCCNC(=O)c2cc(OC)cc(OC)c2)c1	i	0.22	x	x	x	x	x	x
Cc1nnsc1S(=O)c1ccc(F)cc1 (centres undefined)	i	0.41	x	x	x	x	x	x
Nc1ccc(Oc2c(Cl)cccc2Cl)nc1	i	x	x	x	x	x	x	x
COc1cccc(-n2nnnc2SCC(=O)N2CCCc3ccccc32)c1	i	x	x	x	x	x	x	x
COCC(=O)O[C@]1(CCN(C)CCCc2nc3ccccc3[nH]2)CCc2cc(F)ccc2[C@@H]1C(C)C	i	x	31.0%*	i	x	x	x	x
Cc1cccc(Nc2nc(NCc3ccco3)c3ccccc3n2)c1	i	x	62.5%*	i	x	x	x	x
